High-throughput results from PubChem.
MITF primary: MITF inhibitors, primary screen, biochemical, AlphaScreen, human. Microphthalmia-associated transcription factor (Homo sapiens), O75030. AlphaScreen MITF homodimerization, bead proximity signal. inhibition, % at 2.6 µM. 650,000 tested, 0.91% active; in the data active = inhibition above about 50%;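 also: 0% = vehicle wells with protein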
TEAD-YAP inh: TEAD-YAP interaction inhibition, primary screen, TEAD-YAP interaction inhibitor project, luminescence, HEK-TIYL cells | TEAD-Gal4/YAP UAS-luciferase luminescence | inhibition, % at 9.12 µM | 640,000 tested, 1.4% active; in the data active = inhibition above about 32%;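 also: 0% = median of test compound wells and 100% = reference inhibitor wells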
GPR151 activ: activators of human GPR151, primary screen, cell-based, PathHunter beta-arrestin, luminescence | G-protein coupled receptor 151 (Homo sapiens), Q8TDV0 | PathHunter beta-arrestin GPR151 cells | activation, % at 11.2 µM | 650,000 tested, 1% active | AID 1508602, 2020; in the data active = activation above about 4.9%;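 also: 0% = median of compound wells and 100% = cells with positive control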
Target sequence (Q8TDV0 whole entry, looked up): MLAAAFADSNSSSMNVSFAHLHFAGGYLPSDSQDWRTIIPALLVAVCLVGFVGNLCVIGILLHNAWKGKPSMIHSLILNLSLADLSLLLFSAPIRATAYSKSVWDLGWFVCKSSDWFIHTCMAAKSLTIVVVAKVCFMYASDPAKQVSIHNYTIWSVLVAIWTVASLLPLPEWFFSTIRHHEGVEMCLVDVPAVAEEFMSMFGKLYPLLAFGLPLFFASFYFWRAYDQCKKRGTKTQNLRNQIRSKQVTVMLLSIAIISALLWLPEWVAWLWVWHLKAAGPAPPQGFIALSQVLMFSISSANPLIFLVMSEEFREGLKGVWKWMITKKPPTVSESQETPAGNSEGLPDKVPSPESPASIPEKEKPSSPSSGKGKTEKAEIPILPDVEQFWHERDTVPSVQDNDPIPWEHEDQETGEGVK
FBW7 activator: FBW7 E3 ligase activators, primary screen, biochemical, AlphaScreen, human | AlphaScreen FBW7–phospho-cyclin E peptide binding, activator screen | normalized activity (activation), % at 26.1 µM | 650,000 tested, 0.13% active | AID 1259310, 2017; in the data active = normalized activity above about 1.9%;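 also: purified mutant Fbw7 with reduced substrate affinity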
MITF confirm: MITF inhibitors, retest of hits, confirmation, biochemical, AlphaScreen, triplicate; shares compounds with MITF primary; AlphaScreen MITF homodimerization, biotin/His-MITF beads; inhibition, % at 2.6 µM; 4,700 tested, 16% active; AID 1259372, 2018;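 active = inhibition above a cutoff derived from the DMSO control wells, cut at about 28% in these data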;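 also: 0% = MITF dimer wells with DMSO only; inhibitors lower the bead chemiluminescence by keeping MITF from dimerizing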
AS interf ctr: AlphaScreen optical interference compounds, counter-screen for MITF inhibitor project, biochemical, triplicate; shares compounds with MITF primary; LysRS AlphaScreen counterscreen, signal interference; inhibition, % at 2.6 µM; 4,700 tested, 7.6% active; AID 1259376, 2018;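 active = inhibition above a cutoff derived from the DMSO control wells, cut at about 30% in these data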
Active calls of the source: *; . = no result shown. Shown are actives, neighbours in structure and some others; about 3.5% of the full set was active somewhere.

SMILES	MITF primary	TEAD-YAP inh	GPR151 activ	FBW7 activator	MITF confirm	AS interf ctr
OC1CCN(Cc2ccc(Cl)cc2)CC1	28.3	0.8	-0.5	0.1	.	.
O=C(Nc1cccc(C(F)(F)F)c1)c1ccc(N2C(=O)c3ccccc3C2=O)cc1	-12.2	-7.5	0.5	0.0	.	.
Cc1nc2n(C)c3ccccc3n2c1C(=O)NN	95.4*	54.1*	-0.4	1.6	1.2	1.6
O=C(NCc1c(F)cccc1F)c1cnc2sccn2c1=O	-4.6	3.5	-0.5	-0.2	.	.
Cc1cc(C)n2nc(C(=O)OC/C(O)=C(\C#N)c3nc4ccccc4[nH]3)nc2n1	1.9	4.8	1.7	-0.2	.	.
CCS(=O)(=O)N1CCN(Cc2nc3ccc(OC)cc3[nH]2)CC1	62.4*	-7.1	-2.1	-0.5	13.8	22.1
CN(C)CCNC(=S)N1CCN(S(=O)(=O)c2ccccc2[N+](=O)[O-])CC1	72.9*	7.3	4.5	-0.3	-1.9	8.8
Cc1cc(C)cc(OCCNC(=O)c2ccccc2Br)c1	10.3	-11.1	-0.4	-0.3	.	.
FC(F)Oc1ccc(/C=N/NC(=S)NCCN2CCOCC2)c(OC(F)F)c1	-4.1	3.7	3.0	-0.3	.	.
NC(=O)C1CCN(CC(=O)NCCc2ccccc2)CC1	56.7*	3.0	4.7	0.1	-3.8	-4.0
CCNc1nc(NCC)nc(N2N=C(C)CC2=O)n1	71.2*	8.3	0.4	-0.2	41.0*	65.7*
COc1cc(OC)c(OC)cc1CN1CCN(Cc2cc(OC)c(OC)cc2OC)CC1	70.6*	-0.2	-0.2	-0.1	-4.5	10.4
O=C(c1ccccc1F)N1CCN(Cc2cccnc2)CC1	63.0*	9.3	0.8	0.0	-15.6	-6.4
CN1CCN(CCOc2ccc(Cl)cc2C(C)(C)C)CC1	78.6*	1.1	-1.7	0.0	15.7	19.6
Cc1[nH]c2ccccc2c1C(c1ccncc1)N1CCC(C)CC1 (stereo not given)	-1.4	-2.5	-0.3	-0.2	.	.
O=C(CN1CCCCCC1)Nc1c2c(nc3c1CCC3)CCCC2	58.4*	-3.7	0.7	0.0	-4.9	-4.3
CC(=O)Nc1ccc(Nc2nc(-c3ccccc3)nc3c2ncn3C2CCCCC2)cc1	4.1	-7.0	-0.3	-0.1	.	.
COc1cccc(/C=N/NC(=O)C(=O)NC(C)c2ccccc2)c1O (stereo not given)	50.5	9.8	1.6	-2.2	.	.
CN(C(=S)NC(=O)C1(C)CC1(Cl)Cl)c1ccccc1 (stereo not given)	50.6*	-3.0	-0.6	0.0	-1.0	17.6
Cn1cccc1CN1CCN(C(=O)c2ccccc2F)CC1	54.0*	7.5	-0.4	-0.2	11.4	17.1
CC(=O)Nc1ccc(NC(=O)c2cccc(F)c2)nc1	-3.4	-55.0	-0.7	0.1	.	.
O=C(c1ccc(F)cc1)N1CCN(C2CCN(Cc3ccccc3)CC2)CC1	57.2*	12.6	-1.5	0.8	9.4	18.3
O=C(CNCCc1ccc(Cl)cc1)Nc1ccc(C(=O)N2CCCCC2)cc1	58.3*	5.7	0.2	0.0	9.3	20.9
CN1C(=O)/C(=C/c2ccccc2O)NC1=S	1.1	15.5	-1.1	0.5	.	.
Cc1cc(C)c2c(=O)[nH]c(SCC(=O)O)nc2n1	-2.5	-11.1	2.6	0.0	.	.
SMILES	MITF primary	TEAD-YAP inh	GPR151 activ	FBW7 activator	MITF confirm	AS interf ctr
CC1CCC(N2CCN(Cc3cccc([N+](=O)[O-])c3)CC2)CC1 (stereo not given)	59.5*	-5.8	-0.5	0.0	1.8	0.1
COc1ccc(Br)cc1CN1CCN(C(=O)c2cccc(Cl)c2)CC1	52.8*	-2.0	-1.0	-0.3	-1.6	12.5
COC(=O)c1cccc(NC(=O)COc2c(C)ccc(C)c2C)c1	6.5	5.1	-0.9	0.0	.	.
O=C(CCSc1nnc2ccccn12)Nc1ccc(F)cc1	67.1*	-3.4	0.1	-0.1	10.8	-6.7
COc1ccc(CN2CCN(Cc3cc(OC)c(OC)cc3OC)CC2)c(OC)c1	72.8*	5.0	-0.1	0.0	13.1	21.6
O=C(CCC1=NNC(=O)CC1)NCCN1Cc2ccccc2OC(c2ccccc2F)C1 (stereo not given)	5.4	0.2	0.8	-0.2	.	.
N#CC1(C#N)C(c2cccnc2)C(C(=O)c2ccccc2)N2c3ncccc3C=CC21 (stereo not given)	71.4*	-16.1	-0.2	-0.1	13.1	3.6
Cc1cc(Cl)c(OCCOCCn2ccnc2)c(Br)c1	75.2*	-6.6	1.5	-0.1	17.1	19.7
CCOc1ccc(-n2c(=S)sc3c2nc(SCC(=O)NCc2ccccc2)n2c4ccccc4nc32)cc1	-1.3	3.8	0.4	0.0	.	.
FC(F)(F)c1cccc(CN2CCSCC2)c1	17.9	2.8	0.6	-0.2	.	.
Cc1nnc(NC(=O)CSc2nc(N)c3c(C)c(C)sc3n2)s1	21.8	-0.4	-1.9	0.8	.	.
CCOc1ccccc1NC(=O)c1cc(OCC)c(OCC)c(OCC)c1	3.2	12.8	-0.5	0.0	.	.
Cc1ccc(C(=O)NC(=S)Nc2ccc(N3CCCCC3)c(Cl)c2)cc1	0.5	-8.0	-2.5	-0.1	.	.
COc1ccc(NC(=O)CSc2nc3[nH]ncc3c(=O)n2-c2ccc(Br)cc2)c(OC)c1	12.5	-6.0	2.8	0.1	.	.
Cc1nc(NCCCn2ccnc2)c2c(-c3cccs3)csc2n1	64.3*	1.3	0.7	-0.1	6.4	-2.2
COc1ccc(CN2CCN(C(=O)c3cc(OC)c(OC)c(OC)c3)CC2)cc1Br	52.0*	-3.8	-1.6	1.1	6.2	1.6
CCOC(=O)c1cnc2c(OC)cccc2c1NCCCOC	8.1	18.6	0.7	0.0	.	.
O=C1C(N2CCCCC2)=C(N2CCCCC2)C(=O)c2ccccc21	-7.0	-2.3	-3.0	-0.6	.	.
COc1cc(OC)c(OC)cc1CN1CCN(Cc2ccccc2Cl)CC1	74.8*	3.3	-0.7	-0.2	8.4	13.7
Cc1cc(C)c2nc(NC(=O)c3ccccc3Br)sc2c1	-4.9	-11.9	0.5	-0.1	.	.
Cc1ccc(NCc2ccncc2)c(Br)c1	68.7*	-1.9	0.2	-0.2	-7.4	-5.4
COC(=O)C1=C(C)NC(S)=C(C#N)C1c1cccs1 (stereo not given)	20.0	6.1	-0.9	0.0	.	.
O=C(NC1CC1)c1ccc(-c2cnn3c(N4CCC[C@H]4CO)ccnc23)cc1	0.9	-64.0	2.1	-0.3	.	.
CCCCN1C(=O)C2C(C(=O)Nc3ccc(Cl)c(Cl)c3)C3C=CC2(O3)C1C(=O)NC1CCCCC1 (stereo not given)	15.9	3.1	-2.0	0.1	.	.
O=C(COc1ccccc1Br)NCc1ccccc1	-16.7	-16.8	2.1	0.2	.	.
CC(=O)N/N=C(\CCC(=O)O)c1cccs1	-2.3	2.2	0.1	-0.1	.	.
CC(=O)/C=C/c1cn(C(C)=O)c2ccccc12	14.1	-5.1	-1.0	-0.1	.	.
CNC(=O)CN1CCN(Cc2nc3ccc(OC)cc3[nH]2)CC1	79.6*	3.2	-0.2	-0.4	12.5	11.7
